In all, about 2,200 compounds went through this assay and about 530 (24%) were called active. A selection follows. Results with a measured potency or affinity are listed apart. A number with no mark means an inactive call.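 Rule for the calls: active = inhibition above a set limit at one or more concentrations of the dose series; inactive = inhibition under that limit at every dose.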
Assay: nmpC-GFP reporter counter-screen in S. Typhimurium, dose response, counter-screen for PhoP regulon inhibitor project, Salmonella Typhimurium, GFP fluorescence (AID 2401);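 note: S. typhimurium with Mg-insensitive nmpC-GFP reporter grown at 10 µM Mg2+; drop in reporter fluorescence reflects general culture growth inhibition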
Details: 4 h; series mostly up to 150 µM; inhibition: at the top concentration
For `O=C(Nc1ccc(S(=O)(=O)Nc2nccs2)cc1)c1cc(-c2ccccc2)nc2ccccc12`, the “inhibition” value was 4.41%. For `COc1ccc(C(C)=O)c2c(O)cccc12`, the “inhibition” value was 4.56%. With `CC1(C)CC(=O)C2=C(C1)OC1=C(C(=O)CC(C)(C)C1)C2c1ccc(O)cc1O` the “inhibition” value was 9.69%. In the case of `c1ccc(-n2cnc3cc(NCc4ccccn4)ccc32)cc1`, the “inhibition” value is reported as -4.69%. In the case of `CCOC(=O)C1(S(=O)(=O)c2ccccc2)CCN(Cc2ccc(Cl)cc2)CC1`, the “inhibition” value is reported as 5.17%. With `O=C(Nc1ccc2c(c1)oc1ccccc12)N1CCOCC1` the “inhibition” value was -7.09%. In the case of `CCOc1ccccc1OCC(=O)Nc1ccc(S(=O)(=O)Nc2nc(C)cc(C)n2)cc1`, the “inhibition” value is reported as -11.6%. With `Cc1ccc(SC(c2ccc(C)cc2)C(Cn2cncn2)C(=O)c2ccccc2)cc1` (configuration not stated) the “inhibition” value was -15.4%. With `CN(C)c1nc(N)nc(Cn2ccnc2)n1` the “inhibition” value was -5.04%. With `N/C(=N\OC(=O)c1cccs1)C1(c2ccc(Cl)cc2Cl)CC1` the “inhibition” value was -14.9%. In the case of `C=CCc1ccccc1OCC(O)CN1CCN(CCN2C(=O)c3cccc4cccc(c34)C2=O)CC1` (configuration not stated), the “inhibition” value is reported as 1.41%. For `COc1cc(C2Nc3cccc4cccc(c34)N2)cc(OC)c1O`, the “inhibition” value was 23.9%. For `COc1cccc(C2CC(=O)Nc3cc(OC)c(OC)c(OC)c32)c1OC` (configuration not stated), the “inhibition” value was -6.54%. In the case of `C=C(C)Cn1c(CCn2c3ccccc3c3ccccc32)n[nH]c1=S`, the “inhibition” value is reported as 4.79%. In the case of `CN(C(=O)c1cccc(C#N)c1)c1nnc(-c2cnccn2)s1`, the “inhibition” value is reported as 1.99%. With `Cn1c(CC(=O)Nc2ccc(Cl)c(Cl)c2)nnc1SCC(=O)Nc1nccs1` the “inhibition” value was -37.2%. For `Cc1cc2ncn(CC(O)COc3cccc(C(=O)O)c3)c2cc1C` (configuration not stated), the “inhibition” value was -28.7%. With `N#Cc1c(N)nc(SCC(=O)NC2CCCCC2)c(C#N)c1-c1ccc(Cl)cc1` the “inhibition” value was -24.1%. With `Fc1cccc(NCc2cn3ccccc3n2)c1` the “inhibition” value was 23.2%. With `O=S(=O)(c1ccc(N2CCCC2c2nc3ccccc3s2)nc1)N1CCOCC1` (configuration not stated) the “inhibition” value was -14.8%. In the case of `Nc1nnc(Sc2ccc(Cl)cc2[N+](=O)[O-])s1`, the “inhibition” value is reported as -0.98%. With `CN(c1cccc(Cl)c1)S(=O)(=O)c1cccc(C(=O)Nc2nc3ccccc3[nH]2)c1` the “inhibition” value was 16.2%. In the case of `C(=C\c1ccccc1)/C=N/Nc1nc2ccccc2[nH]1`, the “inhibition” value is reported as 19.1%. For `CCN(CC)c1ccc(/C=N/NC(=S)NCc2ccccc2)c(O)c1`, the “inhibition” value was 9.66%. For `C#CCn1cc(/C=N/Nc2nc3ccccc3[nH]2)c2ccccc21`, the “inhibition” value was 31.1%. For `COc1ccc(/C=C/c2nc3ccccc3n2Cc2ccccc2OC)cc1`, the “inhibition” value was -5.49%. In the case of `COc1ccccc1NC(=O)Cn1nnc(-c2ccccc2NC(=O)c2cccs2)n1`, the “inhibition” value is reported as -10.7%. For `COC(=O)CSc1nnc(-c2ccco2)n1Cc1ccco1`, the “inhibition” value was -13.6%. In the case of `Cc1cccc(-n2nc3c(c2NC(=O)c2ccco2)CSC3)c1C`, the “inhibition” value is reported as -29.7%. With `O=C(C[n+]1cc(-c2ccccc2)n2c1CCCCC2)c1ccc(Cl)cc1` the “inhibition” value was -22.6%. In the case of `C/C(=N/Nc1nc(-c2ccc(Cl)cc2)cs1)c1cccs1`, the “inhibition” value is reported as -20.6%. For `CCN(CC)CC(=O)Nc1nc(-c2ccc(Cl)cc2)cs1`, the “inhibition” value was -3.92%. With `COc1ccc(OC)c(NC(=S)NCCCN2CCOCC2)c1` the “inhibition” value was -26.6%. For `CN(CCNS(=O)(=O)c1ccc2c(c1)oc(=O)n2C)Cc1ccccc1`, the “inhibition” value was 14.6%. For `Cc1cc(C)c(C#N)c(SCC(O)CS(=O)(=O)Cc2ccccc2)n1` (configuration not stated), the “inhibition” value was -4.96%. For `O=C(CSC1CCCCC1)Nc1ccccc1Br`, the “inhibition” value was -14.2%. For `Cc1ccc(C(=O)Oc2ccc(C(=O)COC(=O)c3cnccn3)cc2)cc1`, the “inhibition” value was -20.6%. With `O=C(NC1CCCCC1)C(c1ccncc1)N(Cc1ccccc1)C(=O)c1ccc(-c2ccccc2)[nH]1` (configuration not stated) the “inhibition” value was 8.67%. For `Clc1ccccc1OCCn1ccnc1`, the “inhibition” value was -11.3%. With `Cc1ccc(C(=O)NCc2ccc(Cl)cc2)o1` the “inhibition” value was 15.7%. With `S=C(Nc1ccc2snnc2c1)N1CCN(c2ccccn2)CC1` the “inhibition” value was 34.2%. For `CC1CN(C(=O)CCc2ccccc2)C(C)CN1C(=O)CCc1ccccc1` (configuration not stated), the “inhibition” value was 1.08%. For `O=C(NC(NC(=S)Nc1ccc(Cl)cc1)C(Cl)(Cl)Cl)c1ccco1` (configuration not stated), the “inhibition” value was -30.7%. With `Cc1ccc(NC(=S)NC(NC(=O)c2ccco2)C(Cl)(Cl)Cl)cc1` (configuration not stated) the “inhibition” value was 12.3%. With `O=c1c(Br)c(Br)cnn1-c1ccccc1` the “inhibition” value was 26.3%. With `Clc1ccc(-c2csc3ncnc(N4CCc5ccccc5C4)c23)cc1` the “inhibition” value was -19.2%. With `CCOC(=O)c1sc2nccc(N(C)C)c2c1N=CNOCc1c(F)cccc1Cl` the “inhibition” value was 0.78%. In the case of `CCCCCn1c(C(C)NC(=O)CCC)nc2ccccc21` (configuration not stated), the “inhibition” value is reported as 4.48%. In the case of `Cc1ccc2cccnc2c1NC(=S)NC(=O)c1ccccc1`, the “inhibition” value is reported as 3.45%. With `O=C(NC(c1ccc(Cl)cc1)c1c(O)ccc2ccccc12)c1ccccc1` (configuration not stated) the “inhibition” value was -14.6%. For `O=C(Cc1ccccc1)NC1c2ccccc2-c2ccccc21`, the “inhibition” value was -12.7%. With `O=C(CSc1nnc(-c2ccc(O)cc2)n1-c1ccccc1)CC(=O)Nc1ccccc1` the “inhibition” value was 15.1%. With `O=C(OCC1COc2ccccc2O1)c1ccccc1F` (configuration not stated) the “inhibition” value was -18.5%. For `CC1=C(C(=O)OCC2CCCO2)C(c2cccc(C(F)(F)F)c2)C2=C(CC(c3ccco3)CC2=O)N1` (configuration not stated), the “inhibition” value was -25.9%. In the case of `O=S(=O)(Nc1ccc(Cc2ccncc2)cc1)c1ccc(Br)s1`, the “inhibition” value is reported as -31.1%. For `Cn1ncc(N=Cc2ccccc2O)c1C(=O)Nc1ccccc1`, the “inhibition” value was 8.45%. For `N#CC1=C(N)Oc2c(O)cc3ccccc3c2C1c1ccsc1` (configuration not stated), the “inhibition” value was -14.3%. With `O=C(CSCc1ccccc1)Nc1ccc2c(c1)OCO2` the “inhibition” value was -7.93%. For `CCOc1cc(CNn2cnnc2)ccc1OCC(=O)NC1CCCCC1`, the “inhibition” value was -8.61%. With `O=C(CCCNS(=O)(=O)c1ccccc1)NCc1ccco1` the “inhibition” value was -22.5%. With `Cc1ccc(C(=O)Nc2ccc3c(c2)OCO3)o1` the “inhibition” value was 18.3%. With `Clc1ccc(C[n+]2cc(-c3ccc(Cl)cc3)n3c2CCC3)cc1` the “inhibition” value was 36.7%. For `Clc1ccc(-c2cnc3n2CCC3)cc1`, the “inhibition” value was 15%. In the case of `COC(=O)Cc1c(O)ccn(Cc2ccc(F)cc2)c1=O`, the “inhibition” value is reported as -29.4%. For `O=C(O)Cn1cc(C(=O)c2ccco2)c2ccccc21`, the “inhibition” value was 2.21%. With `CCn1cc(C(=O)O)c(=O)c2cc(OC)ccc21` the “inhibition” value was 32.4%. For `O=C(Nc1ccc(NC(=O)C23CC4CC(CC(C4)C2)C3)cn1)c1ccco1`, the “inhibition” value was -21.7%. For `Oc1ccc(-c2n[nH]c(=S)n2-c2ccc3c(c2)OCCO3)c(O)c1`, the “inhibition” value was -14.8%. With `Nn1c(COc2cccc(Br)c2)nnc1SCC(=O)N1CCc2ccccc2C1` the “inhibition” value was -13.3%. With `c1ccc2c(C3=NNC(=NC4CC4)SC3)c[nH]c2c1` the “inhibition” value was 13.1%. For `O=C(Nc1cnn(Cc2ccc(Cl)cc2Cl)c1)c1noc2c1CCCC2`, the “inhibition” value was -3.26%. For `CC(=O)c1c(N2CCN(C(=O)C3CCCO3)CC2)nc(=S)n(-c2ccccc2)c1C` (configuration not stated), the “inhibition” value was -21.4%.
